We go through five compounds from PubChem BioAssay.

Inconclusive results are not listed. Active and inactive are the calls of the source. Cut-off read from the data, not from the text of the source, unless noted: active = percent of DMSO control GFP below about 86%; inactive = the rest, inconclusive results apart.

Assay [1] in a line: yeast TOR pathway RPL19A-GFP modulators, primary screen, cell-based, S. cerevisiae, multiplex flow cytometry (AID 1862).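 Note: lower values mimic rapamycin by blocking the RPL19A rise seen in DMSO cells.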 Particulars: S. cerevisiae RPL19A-GFP strain, flow cytometry fluorescence, 3 h; at 10 µM; stronger effect = lower value.
Assay [2] is described as follows: modulators of MEP2-GFP levels in yeast, primary screen, S. cerevisiae, multiplex flow cytometry (AID 1867;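 active = GFP response, as percent of the DMSO control, above the screen-wide mean plus 3 SD, about 139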;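 note: median GFP channel fluorescence of barcode-gated MEP2-GFP cells measured by flow cytometry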). To be noted: S. cerevisiae MEP2-GFP strain, 3 h, at 10 µM, stronger effect = higher value, 100% means same as DMSO wells.
The nature of assay [3]: modulators of CIT2-GFP expression in yeast, primary screen, S. cerevisiae, GFP fusion, multiplex flow cytometry (AID 1870;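 active = percent response above a set limit, the screen-wide mean plus 3 SD, cut at about 130% in these data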;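 note: barcoded CIT2-GFP strain pooled with four other GFP strains with rapamycin as positive control; median GFP fluorescence per well over plate mean of DMSO wells so 100% = DMSO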). Particulars: 3 h, at 10 µM, stronger effect = higher value.
Assay [4] can be described thus: modulators of LAP4-GFP expression in yeast, primary screen, S. cerevisiae, multiplex flow cytometry (AID 1873;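 active = GFP signal, as percent of the solvent control, above the screen mean plus 3 SD, about 149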). Particulars: 3 h, at 10 µM, stronger effect = higher value.
A short description of assay [5]: inhibitors of CD8+ T cell-vesicle binding, pilot screen, LFA-1/ICAM-1 modulator project, MLPCN validation set, flow cytometry (AID 2523;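 active = response below a set limit, under 55% cells CD8-positive and vesicle-bound, and CD8 cells' 90th-percentile brightness under 279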;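 for vesicle binding response: mean PE anti-B7-1 fluorescence of CD8+ cells relative to row control; 100% = QL9-loaded vesicles with DMSO vehicle in the same plate row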). Particulars: 2C mouse CD8+ T cells, at 7 µM, stronger effect = lower value; double positive events: measured here: CD8+/vesicle+ event percentage.
The target of assay [6] is Integrin beta-1 (Homo sapiens) + Integrin alpha-4 (Homo sapiens) (UniProt P13612+P05556). The experiment in a line: inhibition of HUTS-21 binding to VLA-4, pilot screen, VLA-4 allosteric modulator project, U937 cells, HUTS-21 mAb, flow cytometry, validation set (AID 2674;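 active = inhibition above 50%, about 3 SD of the validation set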;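 note: antibody binding induced by the VLA-4 ligand LDV present at three times its Kd; 0% = LDV ligand with antibody and no compound and 100% = antibody without LDV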). To be noted: HUTS-21 LIBS mAb binding, at 6.7 µM, stronger effect = higher value, binding induced by LDV ligand.
Sequence of Integrin beta-1 (Homo sapiens) + Integrin alpha-4 (Homo sapiens) (P05556 whole entry, looked up): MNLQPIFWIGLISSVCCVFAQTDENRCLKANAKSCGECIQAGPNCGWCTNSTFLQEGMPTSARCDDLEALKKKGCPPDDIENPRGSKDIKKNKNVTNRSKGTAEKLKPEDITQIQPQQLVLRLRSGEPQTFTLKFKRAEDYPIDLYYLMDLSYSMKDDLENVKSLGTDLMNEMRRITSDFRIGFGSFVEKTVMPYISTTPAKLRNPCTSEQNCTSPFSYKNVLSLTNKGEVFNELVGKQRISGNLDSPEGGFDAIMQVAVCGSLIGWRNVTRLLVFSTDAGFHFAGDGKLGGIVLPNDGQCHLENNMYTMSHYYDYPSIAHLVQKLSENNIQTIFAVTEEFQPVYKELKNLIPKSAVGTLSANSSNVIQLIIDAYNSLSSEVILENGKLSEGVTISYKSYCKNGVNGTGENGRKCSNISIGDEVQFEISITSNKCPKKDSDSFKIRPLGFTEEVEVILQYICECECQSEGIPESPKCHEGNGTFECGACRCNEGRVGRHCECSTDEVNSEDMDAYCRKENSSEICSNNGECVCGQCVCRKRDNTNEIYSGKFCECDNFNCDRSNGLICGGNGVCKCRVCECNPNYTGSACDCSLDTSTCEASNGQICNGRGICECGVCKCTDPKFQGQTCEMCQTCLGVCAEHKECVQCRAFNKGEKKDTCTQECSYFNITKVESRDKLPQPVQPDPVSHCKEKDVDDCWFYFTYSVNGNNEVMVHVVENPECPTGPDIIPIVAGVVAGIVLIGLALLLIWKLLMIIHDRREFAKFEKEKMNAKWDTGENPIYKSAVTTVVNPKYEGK
Sequence of Integrin beta-1 (Homo sapiens) + Integrin alpha-4 (Homo sapiens) (P13612 whole entry, looked up): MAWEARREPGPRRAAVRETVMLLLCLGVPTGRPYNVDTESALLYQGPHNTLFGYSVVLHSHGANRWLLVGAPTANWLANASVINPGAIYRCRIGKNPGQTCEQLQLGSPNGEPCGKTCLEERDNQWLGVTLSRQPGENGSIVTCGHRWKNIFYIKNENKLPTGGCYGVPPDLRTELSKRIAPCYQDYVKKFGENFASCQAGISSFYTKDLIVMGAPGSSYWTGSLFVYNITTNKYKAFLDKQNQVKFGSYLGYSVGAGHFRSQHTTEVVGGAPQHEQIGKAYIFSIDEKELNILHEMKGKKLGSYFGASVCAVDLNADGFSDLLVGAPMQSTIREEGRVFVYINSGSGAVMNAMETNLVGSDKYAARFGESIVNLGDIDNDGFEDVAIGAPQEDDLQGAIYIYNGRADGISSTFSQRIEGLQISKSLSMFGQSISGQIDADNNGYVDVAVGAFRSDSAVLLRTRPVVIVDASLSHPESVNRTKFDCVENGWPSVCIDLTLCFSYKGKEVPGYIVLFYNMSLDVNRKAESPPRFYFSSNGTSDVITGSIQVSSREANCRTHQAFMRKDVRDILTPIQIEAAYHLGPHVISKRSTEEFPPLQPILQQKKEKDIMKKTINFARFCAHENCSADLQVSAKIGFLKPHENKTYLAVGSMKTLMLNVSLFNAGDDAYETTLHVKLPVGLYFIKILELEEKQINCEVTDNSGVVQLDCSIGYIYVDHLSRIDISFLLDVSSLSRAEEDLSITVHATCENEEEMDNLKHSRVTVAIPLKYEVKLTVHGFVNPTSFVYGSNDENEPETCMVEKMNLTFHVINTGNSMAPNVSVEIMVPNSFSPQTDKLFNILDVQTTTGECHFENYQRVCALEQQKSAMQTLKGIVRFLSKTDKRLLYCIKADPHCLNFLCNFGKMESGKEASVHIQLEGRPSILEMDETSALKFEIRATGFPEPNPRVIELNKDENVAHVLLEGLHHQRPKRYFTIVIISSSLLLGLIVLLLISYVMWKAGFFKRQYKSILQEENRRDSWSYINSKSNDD

Assay [7] is described as follows: superoxide lowering in aged yeast cells, pilot screen, validation compound set (AID 2706;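 active = superoxide response below 65% of plate, a cut near 3 SD across the whole screen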;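 note: yeast exposed to compound for one week at 30 degrees C before staining; 100% = mean of all compound wells on the same plate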). To be noted: S. cerevisiae aging, superoxide DHE fluorescence; at 10 µM, stronger effect = lower value.
For assay [8], the target named is Beta-adrenergic receptor kinase 1 (Homo sapiens) (UniProt P25098). The experiment in a line: GRK2 binders displacing RNA aptamer, biochemical, validation, human GRK2, bead flow cytometry (AID 488806;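 active = aptamer binding inhibition above 30%, about 3 SD of noise from non-fluorescent compounds; inactive = inhibition at or below 30%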). To be noted: bead-bound GRK2, FAM-aptamer displacement, at 10 µM, stronger effect = higher value.
Sequence of Beta-adrenergic receptor kinase 1 (Homo sapiens) (P25098 whole entry, looked up): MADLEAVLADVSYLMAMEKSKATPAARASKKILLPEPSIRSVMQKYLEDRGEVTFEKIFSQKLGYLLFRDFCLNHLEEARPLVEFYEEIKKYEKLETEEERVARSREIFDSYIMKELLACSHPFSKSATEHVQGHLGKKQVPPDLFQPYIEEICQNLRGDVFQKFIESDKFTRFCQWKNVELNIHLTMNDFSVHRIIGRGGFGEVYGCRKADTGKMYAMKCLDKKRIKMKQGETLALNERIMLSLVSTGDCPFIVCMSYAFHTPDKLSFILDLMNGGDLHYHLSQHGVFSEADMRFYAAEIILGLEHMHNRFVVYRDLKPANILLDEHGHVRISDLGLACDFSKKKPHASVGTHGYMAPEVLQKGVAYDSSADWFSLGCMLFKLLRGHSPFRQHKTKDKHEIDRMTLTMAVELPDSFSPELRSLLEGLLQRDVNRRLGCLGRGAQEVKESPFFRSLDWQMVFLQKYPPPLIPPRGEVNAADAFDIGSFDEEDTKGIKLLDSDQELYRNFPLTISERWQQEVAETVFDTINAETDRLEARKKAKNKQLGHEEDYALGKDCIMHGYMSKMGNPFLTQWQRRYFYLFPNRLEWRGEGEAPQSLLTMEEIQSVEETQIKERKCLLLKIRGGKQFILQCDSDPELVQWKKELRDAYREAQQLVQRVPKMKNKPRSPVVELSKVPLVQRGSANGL
The target in assay [9] is Beta-2 adrenergic receptor (Homo sapiens) (UniProt P07550). Nature of the assay: beta2AR agonists driving receptor internalization, pilot screen, cell-based, FAP fluorogen, flow cytometry, validation set (AID 504459;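 active = percent response above 42, roughly 3 SD of non-fluorescent test compounds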;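 note: agonist-driven loss of surface beta2AR via internalization measured by FAP dye flow cytometry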). Particulars: Am2.2-beta2AR cells, FAP surface receptor flow cytometry; at 10 µM; stronger effect = higher value.
Sequence of Beta-2 adrenergic receptor (Homo sapiens) (P07550 whole entry, looked up): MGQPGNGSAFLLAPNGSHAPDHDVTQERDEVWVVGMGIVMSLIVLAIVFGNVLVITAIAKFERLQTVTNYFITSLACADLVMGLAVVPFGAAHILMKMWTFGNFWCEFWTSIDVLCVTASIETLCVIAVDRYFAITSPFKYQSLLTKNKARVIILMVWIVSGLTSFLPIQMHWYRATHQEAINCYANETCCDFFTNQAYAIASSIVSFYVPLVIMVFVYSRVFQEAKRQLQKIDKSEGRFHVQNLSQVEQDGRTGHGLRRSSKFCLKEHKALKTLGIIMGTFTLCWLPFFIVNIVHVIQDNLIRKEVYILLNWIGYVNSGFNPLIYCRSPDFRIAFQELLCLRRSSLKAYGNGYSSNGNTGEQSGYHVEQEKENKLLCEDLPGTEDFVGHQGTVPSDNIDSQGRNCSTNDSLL
The target of assay [10] is AP-2 complex subunit beta (Homo sapiens) (UniProt P63010). The experiment in a line: inhibitors of arrestin peptide binding to AP2, pilot screen, biochemical, validation set, GST-AP2 beads, flow cytometry (AID 504541;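 active = inhibition above 54%, about 3 SD of non-fluorescent compounds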;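 note: AP2 carries R879A mutation and is captured from E. coli lysate; bead-bound FITC arrestin peptide fluorescence measuring arrestin peptide binding to AP2; 0% = DMSO wells and 100% = excess unlabeled arrestin peptide control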). To be noted: FITC arrestin peptide, at 10 µM, stronger effect = higher value, AP2 beta2 appendage fragment, R879A mutant.
Sequence of AP-2 complex subunit beta (Homo sapiens) (P63010 whole entry, looked up, the tested form may be a part, one chain of several): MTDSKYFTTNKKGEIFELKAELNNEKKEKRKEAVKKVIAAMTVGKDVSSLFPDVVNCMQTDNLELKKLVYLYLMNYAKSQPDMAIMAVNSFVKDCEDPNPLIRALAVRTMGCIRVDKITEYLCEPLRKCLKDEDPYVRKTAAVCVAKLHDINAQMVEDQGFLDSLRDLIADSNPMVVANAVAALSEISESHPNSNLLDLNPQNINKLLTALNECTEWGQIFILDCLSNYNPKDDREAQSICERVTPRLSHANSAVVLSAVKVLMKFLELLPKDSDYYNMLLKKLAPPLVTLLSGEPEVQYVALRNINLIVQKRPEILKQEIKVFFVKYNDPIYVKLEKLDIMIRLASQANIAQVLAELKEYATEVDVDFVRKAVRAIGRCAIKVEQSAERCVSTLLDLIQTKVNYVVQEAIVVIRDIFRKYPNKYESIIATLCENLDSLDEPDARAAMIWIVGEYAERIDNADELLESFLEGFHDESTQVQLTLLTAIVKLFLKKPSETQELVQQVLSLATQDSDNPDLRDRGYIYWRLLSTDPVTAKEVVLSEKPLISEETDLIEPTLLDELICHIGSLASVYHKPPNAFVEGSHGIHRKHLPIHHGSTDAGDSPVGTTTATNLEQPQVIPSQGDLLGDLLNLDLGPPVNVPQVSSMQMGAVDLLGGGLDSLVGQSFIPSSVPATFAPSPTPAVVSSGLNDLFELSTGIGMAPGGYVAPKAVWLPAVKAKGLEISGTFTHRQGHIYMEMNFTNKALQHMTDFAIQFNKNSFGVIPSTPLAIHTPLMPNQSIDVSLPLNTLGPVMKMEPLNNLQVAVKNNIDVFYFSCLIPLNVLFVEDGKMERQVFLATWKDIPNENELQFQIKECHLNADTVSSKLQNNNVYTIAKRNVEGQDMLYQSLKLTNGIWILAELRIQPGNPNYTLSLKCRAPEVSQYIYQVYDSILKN
Assay [11] is described as follows: yeast V-ATPase proton transport modulators, S. cerevisiae, pHLuorin, HTS validation (AID 504600; in the data active = response above about 15%;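 note: plate controls were DMSO for no effect and reference compound for full effect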). Particulars: S. cerevisiae pHLuorin cytosolic pH, at 10 µM, stronger effect = higher value.
Assay [12] deals with anti-desmoglein-3 scFv antibody binding to human DSG3. Nature of the assay: inhibitors of anti-DSG3 scFv binding to DSG3, pilot screen, biochemical, validation compound set, bead-based, flow cytometry (AID 588368;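 active = binding below the plate cutoff, the plate median minus 3 SD, with a reading above zero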;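 note: signal is the median channel fluorescence of bead-bound GFP antibody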). Particulars: Protein G beads, DSG3-Fc, scFv-GFP binding, at 10 µM, stronger effect = lower value.
Assay [13] in a line: inhibitors of fungal efflux pumps CDR1, CDR2, MDR1, pilot screen, validation compound set, multiplex, phenotypic (AID 588506;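 active = efflux inhibition above 0.42, the validation set average plus 4 SD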;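 note: Nile Red retained in cells so higher fluorescence means more efflux inhibition; 0 = negative control wells and 1 = enniatin B 25 µM full block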). Particulars: S. cerevisiae pump-expressing triplex, Nile Red efflux flow cytometry; at 10 µM; stronger effect = higher value; the pumps come from Candida albicans.
In assay [14] the target is ATP-binding cassette sub-family B member 6 (Homo sapiens) (UniProt Q9NP58). Nature of the assay: ABCB6 transporter inhibitors, pilot screen, K562-ABCB6 cells, flow cytometry, validation set (AID 588550;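 active = inhibition above the screen-wide mean plus 3 SD, about 51%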;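 note: 0% = DMSO wells and 100% = benzethonium chloride 70 µM positive control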). To be noted: K562-ABCB6 porphyrin accumulation, 1 h, at 10 µM, stronger effect = higher value.
Sequence of ATP-binding cassette sub-family B member 6 (Homo sapiens) (Q9NP58 whole entry, looked up): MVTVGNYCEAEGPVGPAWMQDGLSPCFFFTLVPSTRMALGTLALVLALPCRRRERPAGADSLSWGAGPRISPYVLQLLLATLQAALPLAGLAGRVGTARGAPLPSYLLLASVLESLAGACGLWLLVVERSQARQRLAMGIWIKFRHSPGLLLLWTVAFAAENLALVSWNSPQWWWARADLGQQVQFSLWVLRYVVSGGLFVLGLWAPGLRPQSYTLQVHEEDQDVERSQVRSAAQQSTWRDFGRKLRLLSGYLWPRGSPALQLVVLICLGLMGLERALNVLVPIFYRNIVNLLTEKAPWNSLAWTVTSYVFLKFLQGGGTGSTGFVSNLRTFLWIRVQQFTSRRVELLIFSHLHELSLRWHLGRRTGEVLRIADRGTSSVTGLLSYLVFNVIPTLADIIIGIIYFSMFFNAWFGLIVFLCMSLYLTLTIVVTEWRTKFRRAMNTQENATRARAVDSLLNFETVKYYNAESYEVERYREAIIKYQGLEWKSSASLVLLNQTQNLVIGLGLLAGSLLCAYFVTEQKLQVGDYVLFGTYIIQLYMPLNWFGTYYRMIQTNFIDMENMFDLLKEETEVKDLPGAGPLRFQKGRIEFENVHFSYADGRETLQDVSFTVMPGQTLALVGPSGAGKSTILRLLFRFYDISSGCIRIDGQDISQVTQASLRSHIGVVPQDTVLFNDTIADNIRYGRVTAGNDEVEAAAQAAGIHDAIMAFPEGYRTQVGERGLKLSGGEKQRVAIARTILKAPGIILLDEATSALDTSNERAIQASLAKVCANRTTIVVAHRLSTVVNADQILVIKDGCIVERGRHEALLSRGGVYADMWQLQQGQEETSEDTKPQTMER
A short description of assay [15]: promoters of myeloid differentiation in arrested cells, primary screen, cell-based, GFP/MAC1 double positive, flow cytometry, validation set (AID 588685;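 active = differentiation response of at least 50%, scaled between solvent and reference control, from cells with both markers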;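 note: compound exposure lasts four days before antibody staining and flow analysis; 0% = DMSO wells and 100% = 5 µM fulvestrant positive control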). To be noted: ER-HoxA9 marrow cells, stronger effect = higher value, normalized: vehicle 0, fulvestrant 100.
The nature of assay [16]: modulators of AGP1-GFP expression in yeast TOR pathway, primary screen, cell-based, multiplex flow cytometry, S. cerevisiae (AID 1887;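 active = GFP signal above the screen-wide mean plus 3 SD, that is over about 124.5% of the solvent control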;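 note: AGP1-GFP fusion strain of S. cerevisiae within a five-strain barcoded multiplex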). To be noted: 3 h, at 10 µM, stronger effect = higher value.

Consider `NC12CC3CC(CC(C3)C1)C2`, for which the percent of DMSO control GFP in assay [1] is 94.4% (inactive). The values for the GFP response vs DMSO in assay [2] and in [4] were 119% (inactive) and 78.7% (inactive), respectively. The percent response of DMSO control in assay [3] was 111% (inactive). The double positive events in [5] was 60.2%. Also, the vesicle binding response in assay [5] was 195% (inactive). Moreover, the inhibition in [6] is -27.5% (inactive); in [10], 0.4% (inactive); in assay [14], 15% (inactive). Also, the superoxide response (% of plate) in assay [7] is 96.9% (inactive). In assay [8], the aptamer binding inhibition is -5% (inactive). Besides, the response was -15.1% (inactive) in assay [9] and 3.04% (inactive) in assay [11]. Also, the binding (% of control) in [12] is 102% (inactive). In addition, in [13], the efflux inhibition (fraction of control) was -0.24 (inactive). In assay [15], the differentiation response is -1.64% (inactive).

With `CC12CCC(C(=O)N3CCCCC3)([C@H](Br)C1=O)C2(C)C` (stereo partly drawn), the percent of DMSO control GFP in assay [1] was 90.6% (inactive). Besides, the GFP response vs DMSO in [2] was 119% (inactive); in assay [4], 78.7% (inactive). Moreover, the percent response of DMSO control in [3] was 101% (inactive). In [5], this compound showed a double positive events of 65.8%. Further, the vesicle binding response in assay [5] was 272% (inactive). Also, the results for the inhibition in assay [6], in [10] and in assay [14] were 8.4% (inactive), -4.61% (inactive) and 11% (inactive), respectively. Also, the superoxide response (% of plate) in [7] is 101% (inactive). In addition, the aptamer binding inhibition in [8] was -1% (inactive). Further, the response in [9] is -6.79% (inactive); in assay [11], 0.52% (inactive). The binding (% of control) in assay [12] is 98.5% (inactive). Further, the efflux inhibition (fraction of control) in [13] is -0.13 (inactive). Moreover, the differentiation response in [15] was -1.64% (inactive).

On to `Clc1ccc(Cn2c(CN3CCCC3)nc3ccccc32)cc1`, for which the percent of DMSO control GFP in assay [1] was 100% (inactive). Further, the GFP response vs DMSO in assay [2] was 104% (inactive); in [4], 100% (inactive). The percent response of DMSO control in assay [3] is 107% (inactive). Moreover, the GFP response, % of DMSO in [16] was 102% (inactive). In assay [5], this compound came in with a double positive events of 56.4%. Moreover, the vesicle binding response in assay [5] was 98% (inactive). Moreover, in assay [7], the superoxide response (% of plate) was 105% (inactive). Also, the aptamer binding inhibition in [8] was -1% (inactive). For the same compound, the inhibition in assay [10] was 1.97% (inactive); in assay [14], 4% (inactive). Further, in assay [11], the response was -2.91% (inactive). In addition, the binding (% of control) in assay [12] is 102% (inactive). Also, the efflux inhibition (fraction of control) in assay [13] was -0.43 (inactive). For the same compound, the differentiation response in assay [15] is -22.8% (inactive).

In the case of `CCOc1ccc(C(=O)Nc2ccc(N3CCN(C(C)=O)CC3)cc2)cc1[N+](=O)[O-]`, in [1], the percent of DMSO control GFP is 93% (inactive). Also, the GFP response vs DMSO was 106% (inactive) in assay [2] and 78.7% (inactive) in assay [4]. Moreover, in [3], the percent response of DMSO control is 115% (inactive). The compound also gave a double positive events in assay [5] of 68.5%. Further, the vesicle binding response in assay [5] is 210% (inactive). Further, the values for the inhibition in assay [6], in assay [10] and in assay [14] were 3.55% (inactive), -0.46% (inactive) and 11% (inactive), respectively. For the same compound, the superoxide response (% of plate) in assay [7] is 100% (inactive). Also, the aptamer binding inhibition in [8] was 3% (inactive). For the same compound, the figures for the response in assay [9] and in assay [11] were -6.75% (inactive) and 0.55% (inactive), respectively. In addition, the binding (% of control) in assay [12] is 99.4% (inactive). Besides, in assay [13], the efflux inhibition (fraction of control) was 0.27 (inactive). Moreover, the differentiation response in assay [15] was -1.64% (inactive).

With `Cc1ccc2[nH]c3c(c2c1)CN(C(=O)CN1CCSCC1)CC3`, the percent of DMSO control GFP in [1] is 100% (inactive). Further, the GFP response vs DMSO in assay [2] was 93% (inactive); in assay [4], 102% (inactive). Moreover, in assay [3], the percent response of DMSO control is 101% (inactive). Also, the GFP response, % of DMSO in assay [16] is 101% (inactive). Besides, in assay [5], the double positive events is 60.8%. Moreover, the vesicle binding response in assay [5] was 66.8% (inactive). Further, the inhibition in [6] was -51.3% (inactive); in assay [10] it was -3.3% (inactive). Further, in assay [8], the aptamer binding inhibition is 0% (inactive). Further, the response was -263% (inactive) in assay [9] and 0.82% (inactive) in [11]. Further, the binding (% of control) in assay [12] was 439% (inactive). The efflux inhibition (fraction of control) in [13] was -0.04 (inactive). In addition, the differentiation response in [15] was 28.6% (inactive).
